Experimental data published in PubChem BioAssay AID933 (National Center for Advancing Translational Sciences (NCATS), 2007).
Records with an inconclusive call do not appear. A call without a number means that no potency is given here. Activity calls are given as the source filed them. The call rests on the fitted dose curve; in most records, active means well fitted activation curve with a large enough effect in the signal ratio, with a control signal flat; inconclusive means small, poorly fitted or top-dose-only effect, or a change in a side signal; inactive means flat fitted curve, though single readings scatter; the % refers to the signal ratio.

Target: Thyrotropin receptor (Homo sapiens) (UniProt P16473)
Assay: Secondary Concentration-Response Assay for Agonists of the Thyroid Stimulating Hormone Receptor: HTRF Activity Detection
Details: HEK293-TSHR cells, cAMP HTRF ratio, 30 min; series mostly up to 91.7 µM
Procedure, shortened: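 cAMP accumulation was detected by antibody-based HTRF, excitation 330 nm, emissions 615 and 660 nm. Compounds acted for 30 min at room temperature on stably TSHR-transfected HEK 293 cells, with phosphodiesterase inhibitor RO 20-1724 (100 uM) in the medium.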
Potency means the concentration at half of the fitted maximal effect.

Chain of Thyrotropin receptor (Homo sapiens) (P16473 whole entry, looked up): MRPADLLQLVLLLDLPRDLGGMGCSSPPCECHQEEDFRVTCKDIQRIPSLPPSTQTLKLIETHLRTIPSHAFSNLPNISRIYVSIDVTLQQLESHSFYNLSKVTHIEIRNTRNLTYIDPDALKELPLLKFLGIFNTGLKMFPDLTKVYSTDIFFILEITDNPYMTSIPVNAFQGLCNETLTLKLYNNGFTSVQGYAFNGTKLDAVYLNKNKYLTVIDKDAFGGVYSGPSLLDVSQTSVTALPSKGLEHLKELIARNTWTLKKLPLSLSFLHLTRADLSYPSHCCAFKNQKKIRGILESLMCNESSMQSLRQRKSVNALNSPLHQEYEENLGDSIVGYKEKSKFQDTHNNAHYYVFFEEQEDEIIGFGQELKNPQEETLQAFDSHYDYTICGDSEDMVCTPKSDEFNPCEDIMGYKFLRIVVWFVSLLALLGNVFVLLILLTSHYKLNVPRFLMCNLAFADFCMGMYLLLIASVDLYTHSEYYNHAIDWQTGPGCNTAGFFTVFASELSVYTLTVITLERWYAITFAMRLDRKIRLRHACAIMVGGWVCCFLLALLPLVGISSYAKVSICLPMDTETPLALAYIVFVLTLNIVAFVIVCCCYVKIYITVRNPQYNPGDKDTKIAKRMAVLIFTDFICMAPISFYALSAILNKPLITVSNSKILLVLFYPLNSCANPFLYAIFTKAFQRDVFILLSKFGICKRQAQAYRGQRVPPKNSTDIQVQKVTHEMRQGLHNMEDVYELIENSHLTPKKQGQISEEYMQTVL

SMILES	Potency	activation
O=C1CC(c2ccco2)CC2=C1C(c1cccnc1)n1nc(C(F)(F)F)nc1N2 (stereo unspecified)	inactive	–
COCCNC(=O)C(c1ccccc1)N(Cc1cccs1)C(=O)Cn1nnc2ccccc21 (stereo unspecified)	–	-0.712% [at 0.00035 µM] (inactive)
CCn1c(=O)c(C(=O)CN2CCCc3ccccc32)c(N)n(Cc2ccccc2)c1=O	inactive	–
O=C1c2ccccc2NC(c2ccc(OCc3ccccc3)c(OCc3ccccc3)c2)N1Cc1ccco1 (stereo unspecified)	inactive	–
Cc1ccccc1N1C(=O)c2ccccc2N2C(=O)c3ccccc3C12 (stereo unspecified)	inactive	–
COc1ccc(C(=O)O)cc1COc1ccc(NC(C)=O)cc1	inactive	–
CC1=CCC2C(=O)N(c3ccc(Br)cc3C)C(=O)C2C1 (stereo unspecified)	–	0.113% [at 0.00035 µM] (inactive)
O=c1c2ccccc2nc(-c2ccccc2O)n1Cc1ccccc1	inactive	–
CCc1ccccc1NC1=NCC(=O)N1Cc1ccc(OC)cc1	–	0.0927% [at 0.00035 µM] (inactive)
COc1ccc(C2Nc3ccccc3C(=O)N2Cc2ccc(C(C)(C)C)cc2)cc1COc1ccc(NC(C)=O)cc1 (stereo unspecified)	inactive	–
O=C1c2ccccc2N2C(=O)c3ccccc3[C@H]2N1c1ccccc1	inactive	–
COc1ccc(/C=C2/C(=O)NC(=O)N(Cc3ccco3)C2=O)cc1COc1ccc(NC(C)=O)cc1	inactive	–
CC(NC(=O)COC(=O)c1ccco1)C12CC3CC(CC(C3)C1)C2 (stereo unspecified)	inactive	–
COc1ccc(CN(Cc2ccccc2)C(=O)CN2CCN(C)CC2)cc1COc1ccc(NC(C)=O)cc1	inactive	–
O=C(CN(Cc1ccc(F)cc1)S(=O)(=O)c1ccccc1)N1CCCCC1	–	0.34% [at 0.00035 µM] (inactive)
CCCN1C(=O)c2ccccc2NC1c1ccc(OC)c(CSc2ccccn2)c1 (stereo unspecified)	inactive	–
COc1ccc(CN(Cc2ccccc2)C(=O)C2CC2)cc1COc1ccc(NC(C)=O)cc1	15.8 µM (active)	–
CCCC(=O)C1=C(SCC)CC(C)(C)C(C(=O)OC)C1=O (stereo unspecified)	–	0.0277% [at 0.00035 µM] (inactive)

SMILES	Potency	activation
COc1ccc2c(c1)C1(Nc3ccccc3C(=O)N1c1ccccc1)C(=O)N2 (stereo unspecified)	inactive	–
COc1ccc(-c2nc3ccccc3c(=O)n2Cc2ccccc2)cc1COc1ccc(NC(C)=O)cc1	8.91 µM (active)	–
CCOC(=O)CCc1c(C)nc2c(c(C)nn2C(C)(C)C)c1C	–	0.0158% [at 0.00035 µM] (inactive)
CCCN1C(=O)c2ccccc2NC1c1ccc(OC)c(COc2cccc(C)c2C)c1 (stereo unspecified)	inactive	–
COc1ccc(N2C(=O)c3ccccc3NC2c2ccc(OC)c(COc3ccc(NC(C)=O)cc3)c2)cc1 (stereo unspecified)	inactive	–
Cc1cc(C)n(S(=O)(=O)c2cc(C(=O)O)c(Cl)cc2Cl)n1	–	-0.754% [at 0.00035 µM] (inactive)
COc1ccc(C2Nc3ccccc3C(=O)N2c2ccc(F)cc2)cc1COc1ccc(NC(C)=O)cc1 (stereo unspecified)	inactive	–
COc1ccc(C2Nc3ccccc3C(=O)N2Cc2ccccc2)cc1COc1cccc(Cl)c1 (stereo unspecified)	inactive	–
CCOc1cc(C2Nc3ccccc3C(=O)N2c2ccccc2)ccc1O (stereo unspecified)	inactive	–
COc1ccc2c(c1OC)C(=O)N1c3ccccc3C(=O)N(c3ccc(F)cc3)C21 (stereo unspecified)	inactive	–
COc1cccc2cc(C(=O)N(Cc3cccs3)Cc3cccs3)c(=O)oc12	inactive	–
CC(=O)Nc1ccc(S(=O)(=O)N(C)c2ccccc2)cc1	–	-0.796% [at 0.00035 µM] (inactive)
COc1ccc(N2C(=O)c3ccccc3NC2c2ccc(OC)c(Cn3nnc4ccccc43)c2)cc1 (stereo unspecified)	inactive	–
CCCN1C(=O)c2ccccc2NC1c1ccc(OC)c(COc2cccc(OC)c2)c1 (stereo unspecified)	inactive	–
CCOc1cc(C2Nc3ccccc3C(=O)N2c2ccccc2)c(Br)cc1OCC(=O)O (stereo unspecified)	inactive	–
COc1ccc(-c2nc3ccc(Cl)cc3c(=O)n2Cc2ccccc2)cc1COc1ccc(NC(C)=O)cc1	inactive	–
Oc1ccccc1Cn1c(-c2ccccc2O)nc2ccccc21	–	-0.344% [at 0.00035 µM] (inactive)
COc1ccc(C2Nc3ccccc3C(=O)N2c2ccccc2)cc1COc1ccccn1 (stereo unspecified)	inactive	–
